For 18 compounds, AC50 and outcome results are on record in PubChem BioAssay (EPA / NIEHS).

Results filed as inconclusive are left out. Active and inactive are the calls of the source. Rule for the calls, unless noted: active = hit-call score of the fitted dose curve at least 0.9, where 1 is the maximum; inactive = score below 0.9.

Sequence of Luciferin 4-monooxygenase (Photinus pyralis) (P08659 whole entry, looked up): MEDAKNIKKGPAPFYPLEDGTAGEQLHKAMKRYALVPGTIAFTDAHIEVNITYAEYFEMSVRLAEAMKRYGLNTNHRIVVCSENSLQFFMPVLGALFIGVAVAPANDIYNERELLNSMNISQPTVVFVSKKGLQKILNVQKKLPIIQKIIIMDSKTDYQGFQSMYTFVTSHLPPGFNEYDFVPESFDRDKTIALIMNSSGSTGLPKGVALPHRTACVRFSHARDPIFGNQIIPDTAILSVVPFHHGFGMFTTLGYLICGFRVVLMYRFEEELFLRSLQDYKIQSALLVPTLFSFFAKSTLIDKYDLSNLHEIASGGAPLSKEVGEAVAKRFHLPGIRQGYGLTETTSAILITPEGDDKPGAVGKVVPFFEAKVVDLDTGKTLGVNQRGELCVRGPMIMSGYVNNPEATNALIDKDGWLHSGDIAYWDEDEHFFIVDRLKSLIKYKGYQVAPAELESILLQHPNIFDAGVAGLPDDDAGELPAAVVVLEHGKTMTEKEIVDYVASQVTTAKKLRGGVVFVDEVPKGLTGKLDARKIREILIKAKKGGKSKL

Test system in the first experiment: not listed separately
Nature of the experiment: CCTE_Padilla_ZF_144hpf_TERATOSCORE: (Legacy) CCTE's 144 Hour Post-fertilization zebrafish Assay Teratoscore, Padilla Lab (AID 2283679).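 For AC50: zebrafish embryos with chorions exposed by immersion from 6-8 hpf to 5 dpf with daily renewal; teratogenicity score from eye scoring of death hatching and malformations at 144 hpf; higher score means more developmental defects relative to DMSO baseline.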 In short, it runs like this: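 Larvae scored by eye at 144 hpf for death, hatching and malformations after a day in clean Hanks'. Before that, daily-renewed exposure at 80 uM (0.4% DMSO, 26C) from roughly 6-8 hpf through 5 dpf, 4 embryos per chemical.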
By AC50 is commonly meant the concentration at which the activity in the assay is half-maximal. For the compound `c1ccc2c(c1)Nc1ccccc1S2`, the AC50 is 14.2 µM (active).
Same read-out and setting: as for `CC(C)(C)c1ccc(O)cc1`, the figure is 57.8 µM (active).
For the compound `CCCCCCCc1ccc(O)cc1`, the AC50 is 6.11 µM (active).
On the same count and under the same terms, the figure for `Nc1ccc2ccccc2c1` is 42.1 µM (active).
In the case of `Cc1cccc(N)c1`, the result was inactive.
The same measure, in the same setting: as for `CCOP(=S)(OCC)SCSCC`, the entry is “inactive”.
In the case of `CCC(C)(C)c1ccc(O)cc1`, the AC50 is 14.2 µM (active).
For `[N-]=[N+]=[N-]`, the result was inactive.
Turning to `CCOP(=S)(Oc1ccc([N+](=O)[O-])cc1)c1ccccc1` (configuration not stated), the AC50 was 1.19 µM (active).

Test system in a further experiment: not listed separately
Nature of the experiment: STM_H9_OrnithineISnorm_perc: Stemina devTOX quickPredict H9 human embryonic stem cell (hESC)-based Assay for Ornithine (ORN) Metabolite Biomarker, Normalized (AID 2283712).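 Note: ornithine released into spent medium during last day measured by mass spectrometry.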 In outline: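 Cells: undifferentiated H9 hESC. Dosing: 72 h, media replaced every 24 h. Sample: final 24-h conditioned media, 40% acetonitrile. Read: UPLC-HRMS ornithine area vs 13C standard, % DMSO control.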
On to `c1ccc2c(c1)Nc1ccccc1S2`, for which the result was inactive.
Still for that read-out and setting: as for `Nc1ccc2ccccc2c1`, the entry is “inactive”.
As to `CCC1(c2ccccc2)C(=O)N=C(O)NC1=O` (configuration not stated), the AC50 is 0.0967 µM (active).
On the same count and under the same terms, as for `CCC(C)(C)c1ccc(O)cc1`, the figure is 78.2 µM (active); as for `Cc1ccc(N)cc1N`, 89.7 µM (active).

Test system in the next experiment: not listed separately
Nature of the experiment: STM_H9_CystineISnorm_perc: Stemina devTOX quickPredict H9 human embryonic stem cell (hESC)-based Assay for Cystine (CYSS) Metabolite Biomarker, Normalized (AID 2283713). In short, it runs like this:
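Secreted cystine was measured by UPLC-HRMS in H9 hESC medium after 72h compound exposure with 24-hourly replenishment. Values are standard-normalized areas relative to 0.1% DMSO.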
Take `c1ccc2c(c1)Nc1ccccc1S2`: the result was inactive.
Same read-out and setting: the entry for `Nc1ccc2ccccc2c1` is “inactive”; for `CCC1(c2ccccc2)C(=O)N=C(O)NC1=O` (configuration not stated) it is “inactive”; for `CCC(C)(C)c1ccc(O)cc1` it is “inactive”.
On the same count and under the same terms, as for `Cc1ccc(N)cc1N`, the entry is “inactive”.

Test system in the next experiment: not listed separately
Nature of the experiment: STM_H9_OrnCyssISnorm_ratio: Stemina devTOX quickPredict H9 human embryonic stem cell (hESC)-based Assay for Ornithine (ORN):Cystine (CYSS) Ratio (AID 2283714; active = hit-call score of the fitted dose curve at least 0.9, where 1 is the maximum). In short, it runs like this:
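Undifferentiated H9 hESCs were exposed to compound for 72h with media and chemical replaced every 24h. Final 24-h conditioned media were deproteinized and analysed by UPLC-HRMS. ORN and CYSS peak areas were normalized to C13 internal standards and the ratio taken versus 0.1% DMSO.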
With `c1ccc2c(c1)Nc1ccccc1S2`, the result was inactive.
On the same count and under the same terms, as for `Nc1ccc2ccccc2c1`, the entry is “inactive”; as for `CCC1(c2ccccc2)C(=O)N=C(O)NC1=O` (configuration not stated), “inactive”.
For `CCC(C)(C)c1ccc(O)cc1`, the AC50 is 40.1 µM (active).
Still for that read-out and setting: as for `Cc1ccc(N)cc1N`, the figure is 65.8 µM (active).

Read-out in another experiment: not listed separately
Nature of the experiment: CEETOX_H295R_MTT_cell_viability: Viability Assessment in the CeeTox HT-H295R MTT Assay (AID 2283718).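 For AC50: curve fitted both ways so AC50 may mark viability loss or gain.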 In short, it runs like this: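 H295R cells prestimulated 48 h with 10 uM forskolin, then exposed 48 h to test chemical (0.1% DMSO final). Viability by MTT (0.5 mg/ml, 4 h, 37 C), absorbance 570/650 nm; percent change versus DMSO, bidirectional fit.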
Turning to `c1ccc2c(c1)Nc1ccccc1S2`, the compound was called inactive.
For the compound `Nc1cc2c3c(c1)C(c1ccccc1)=N[C@@H](NC(=O)c1cccnc1)C(=O)N3CC2`, the result was inactive.
On to `O=S1(=O)OCC2C(CO1)C1(Cl)C(Cl)=C(Cl)C2(Cl)C1(Cl)Cl` (configuration not stated), for which the result was inactive.
Still for that read-out and setting: as for `CCCCc1ccc(O)cc1`, the entry is “inactive”.
For `Nc1ccc(Cl)cc1`, the call was inactive.
On to `Nc1ccc2ccccc2c1`, for which the AC50 is 23.9 µM (active).
Turning to `Cc1cccc(N)c1`, the outcome was inactive.
Regarding `CCC(C)(C)c1ccc(O)cc1`, the call was inactive.
Same read-out and setting: the entry for `CCOP(=S)(Oc1ccc([N+](=O)[O-])cc1)c1ccccc1` (configuration not stated) is “inactive”.
For `c1ccc(OP(Oc2ccccc2)Oc2ccccc2)cc1`, the compound was called inactive.
Still for that read-out and setting: as for `Cc1ccc(N)cc1N`, the entry is “inactive”.

Another experiment has as its system Thyroperoxidase (TPO), gene 445522. Nature of the experiment: CCTE_Simmons_GUA_TPO: CCTE's Guaiacol Assay for Thyroperoxidase (TPO) Inhibition, Simmons Lab (AID 2283750; active = hit-call score of the fitted dose curve at least 0.9, where 1 is the maximum). In short, it runs like this: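 Porcine thyroid microsomes (25 ug) in 200mM potassium phosphate, preincubated 30 s at 37C with compound (8 concentrations, 5 nM–87.5 uM) and 35mM guaiacol; 1mM H2O2 starts reaction. Absorbance change at 450nm over first 80 s; loss of signal versus DMSO, three replicates.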
Regarding `c1ccc2c(c1)Nc1ccccc1S2`, the AC50 is 100 µM (active).
As to `Nc1cc2c3c(c1)C(c1ccccc1)=N[C@@H](NC(=O)c1cccnc1)C(=O)N3CC2`, the compound was called inactive.
For `Cc1cccc(N)c1`, the AC50 was 8.25 µM (active).
On the same count and under the same terms, as for `[N-]=[N+]=[N-]`, the figure is 26.5 µM (active).

The target in the next experiment is Luciferin 4-monooxygenase (Photinus pyralis) (UniProt P08659). The experiment is described as follows: CCTE_Simmons_QuantiLum_inhib_2: CCTE's Firefly Luciferase Inhibition Assay, Simmons Lab (AID 2283767; active = hit-call score of the fitted dose curve at least 0.9, where 1 is the maximum;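 for AC50: potency for inhibitors that lower luciferase luminescence relative to DMSO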). In short, it runs like this:
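Counter-screen for nonspecific enzyme inhibition: purified firefly luciferase incubated 30 min at 37C with chemicals up to 87.5 uM final, then luminescence measured after luciferin/dATP injection; activity fitted against DMSO baseline.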
As to `c1ccc2c(c1)Nc1ccccc1S2`, the compound was classed as inactive.
Still for that read-out and setting: as for `CC(C)(C)c1ccc(O)cc1`, the entry is “inactive”; as for `Nc1cc2c3c(c1)C(c1ccccc1)=N[C@@H](NC(=O)c1cccnc1)C(=O)N3CC2`, “inactive”.
As for `O=S1(=O)OCC2C(CO1)C1(Cl)C(Cl)=C(Cl)C2(Cl)C1(Cl)Cl` (configuration not stated), the AC50 was 31.9 µM (active).
On to `CCCCc1ccc(O)cc1`, for which the compound was called inactive.
Take `CCCCCCCc1ccc(O)cc1`: the AC50 is 43.6 µM (active).
On to `Nc1ccc(Cl)cc1`, for which the result was inactive.
For the compound `Nc1ccc2ccccc2c1`, the AC50 is 53.8 µM (active).
Take `CCC1(c2ccccc2)C(=O)N=C(O)NC1=O` (configuration not stated): the result was inactive.
On the same count and under the same terms, the entry for `Cc1cccc(N)c1` is “inactive”.
Take `O=c1ssc(Cl)c1Cl`: the AC50 was 18 µM (active).
For the compound `CCOP(=S)(OCC)SCSCC`, the compound was called inactive.
Still for that read-out and setting: as for `CCC(C)(C)c1ccc(O)cc1`, the entry is “inactive”.
On the same count and under the same terms, as for `[N-]=[N+]=[N-]`, the entry is “inactive”; as for `CCCCN(CC)C(=O)SCCC`, “inactive”.
Still for that read-out and setting: as for `CCOP(=S)(Oc1ccc([N+](=O)[O-])cc1)c1ccccc1` (configuration not stated), the entry is “inactive”; as for `c1ccc(OP(Oc2ccccc2)Oc2ccccc2)cc1`, “inactive”.
With `Cc1ccc(N)cc1N`, the AC50 is 21.6 µM (active).
